Measured values: PubChem BioAssay (NCATS)
Inconclusive results are not listed. Active and inactive are the calls of the source. Unless noted, calls come from the whole dose curve; as a rule, active = well fitted curve in the direction sought with a large enough effect; inconclusive = small, poorly fitted or top-dose-only effect, or another doubt; inactive = no such curve, though single readings can be large; an effect the other way counts as inactive or inconclusive. Where a SMILES comes first, the peptide text is derived from it.

Columns and labels:
[1] = tested on: Zika virus NS2B-NS3 protease; experiment: Primary screen GU AMC qHTS for Zika virus inhibitors (AID 1347154);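 note: 0% = no-inhibitor control and -100% = no-enzyme control; nearly all actives have a fitted effect of over 70% in size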
How it was run: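 Unlinked Zika NS2B hydrophilic domain/NS3 protease domain noncovalent complex (25 nM final) in 10 mM Tris-HCl pH 8.0, 0.01% Tween 20, with AMC peptide substrate. Fluorescence (ex 340, em 450 nm) change over 15 min, room temperature; percent inhibition fitted to 4-parameter Hill equation.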

[2] = Primary qHTS for small molecule stabilizers of the endoplasmic reticulum resident proteome: Secreted ER Calcium Modulated Protein (SERCaMP) assay (AID 1508630); note: % is set by controls: 0 for no effect and ±100 for the full control effect
How it was run: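 GLuc-SERCaMP-expressing SH-SY5Y cells, pretreated 16 h with compound, are challenged with thapsigargin to empty ER calcium stores; after 4 h, coelenterazine is added directly to the medium and luminescence is imaged.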

[3] = molecular target: Cytochrome P450 1A2 (Homo sapiens) (UniProt P05177); experiment: p450-cyp1a2 (AID 410; calls by dose curve; note: potency is the fitted concentration of half-maximal effect;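 for activity change, negative = inhibition: -100% = full effect of reference inhibitor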)
How it was run: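 20nM CYP1A2 with 100uM Luciferin-ME (at Km) in 100mM KPO4; compound preincubated 10 min, NADPH regeneration added, 60 min at room temperature. Luciferin quantified by luminescence after detection reagent; normalized to 57 uM furafylline.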

[4] = NFAT Signaling Pathway (AID 444; active = well fitted curve in either direction with a large enough effect, not every such curve was filed as active;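 note: carbachol stimulus at about its EC50 of 1 µM final; % is set by controls: 0 for no effect and ±100 for the full control effect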); settings: Jurkat NFAT-bla M1, carbachol, beta-lactamase ratio, 5 h; at 38 µM (top of the series)
How it was run: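 Jurkat cells carrying an NFAT-driven β-lactamase reporter and co-transfected muscarinic M1 receptor were treated with compound plus carbachol (1 uM final, an EC50 level) for 5 h at 37 °C. CCF4 loading followed for 1 h at RT; 460/530 nm ratio gave %activity.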

[5] = molecular target: Glucocorticoid receptor (Homo sapiens) (UniProt P04150); experiment: GR-GFP Redistribution (AID 450;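 active = compounds whose dose series gives a full or clear partial fitted curve of increased nuclear translocation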; note: potency is the fitted concentration of half-maximal effect); settings: U2OS GR-GFP nuclear translocation, laser cytometry, 2 h
[6] = molecular target: Glucocorticoid receptor (Homo sapiens) (UniProt P04150); experiment: GR-EFC Redistribution (AID 451; calls by dose curve; note: potency is the fitted concentration of half-maximal effect); settings: CHO-K1 GR-EFC translocation, beta-gal luminescence, 2 h
How it was run: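 CHO-K1 cells stably expressing nuclear-localized β-gal enzyme acceptor and GR fused C-terminally to the enzyme donor fragment; ligand-driven nuclear translocation restores β-gal by complementation. Compounds titrated up to 46 uM final, 2 h at 37 °C; luminescence read.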

[7] = molecular target: Mitogen-activated protein kinase 10 (Mus musculus) (UniProt Q61831); experiment: JNK3 AlphaScreen Assay (AID 530; active = well fitted curve in either direction with a large enough effect, not every such curve was filed as active;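 note: kinase came from lysate of stimulated human HepG2 cells; signal reports phosphorylation of biotinylated GST-cJun 1-79 at Ser73 with 10 µM ATP; % is set by controls: 0 for no effect and ±100 for the full control effect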)
How it was run: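 Inhibitors reduce antibody binding to phosphorylated biotin-cJun, lowering AlphaScreen luminescence. Lysates from HepG2 cells pre-activated by IL-1beta plus TNF-alpha supplied JNK3; compounds were titrated.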

[8] = molecular target: 3',5'-cyclic-AMP phosphodiesterase 4B (Homo sapiens) (UniProt Q07343); experiment: qHTS Assay for Inhibitors of PDE-IV (AID 607; active = well fitted activation curve with a large enough effect in the main read-out, with a control signal flat, not every such curve was filed as active; note: % of control where 0% means no effect)
How it was run: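 ACTOne HEK293 cells carry a modified cAMP-gated CNG channel and express endogenous PDE4; plated 1000 cells/well, compounds up to 22.9 uM final. Membrane-potential dye fluorescence (ex 535/em 590) was read; parental cells received 10 uM forskolin + 100 uM RO 20-1724.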

[9] = molecular target: Guanine nucleotide-binding protein G(i) subunit alpha-1 (Homo sapiens) (UniProt P63096); experiment: qHTS Assay for Inhibitors of RGS12 GoLoco Motif Activity (Green Fluorophore) (AID 879);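 note: 0% = labeled peptide with Gαi1 and full inhibition = labeled peptide alone without protein; negative values mean loss of peptide binding seen as reduced polarization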
How it was run: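 Fluorescence polarization assay: 50 nM Gαi1 with 10 nM FITC-labeled RGS12 GoLoco peptide in 10 mM Tris pH 7.5, 150 mM NaCl, 0.1 mM GDP, 0.05% NP40, 10 min at room temperature with compound.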

[10] = molecular target: Cytochrome P450 2C9 (Homo sapiens) (UniProt P11712); experiment: qHTS Assay for Inhibitors and Substrates of Cytochrome P450 2C9 (AID 883); note: potency is the fitted concentration of half-maximal effect; nearly all actives have a fitted effect of over 60% in size
How it was run: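 A luminogenic readout tracked human CYP2C9 (10nM) converting deoxyluciferin (100uM, at KM) in 25mM KPO4 during 60 min at 37C with regenerated NADPH. Values normalized to 57uM sulphaphenazole as complete inhibition.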

[11] = molecular target: Cytochrome P450 3A4 (Homo sapiens) (UniProt P08684); experiment: qHTS Assay for Activators of Cytochrome P450 3A4 (AID 885); note: nearly all actives have a fitted effect of over 65% in size
How it was run: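 20nM CYP3A4 + 25uM Luciferin-PPXE (=KM), 200mM KPO4; cpd 10 min RT; NADPH regen, 60 min RT; stop w/ detection buffer, 20 min; luminescence. Normalized to 57 uM ketoconazole.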

[12] = molecular target: Cytochrome P450 2C19 (Homo sapiens) (UniProt P33261); experiment: qHTS Assay for Inhibitors and Substrates of Cytochrome P450 2C19 (AID 899); note: potency is the fitted concentration of half-maximal effect; nearly all actives have a fitted effect of over 60% in size
How it was run: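 NADPH-dependent conversion of Luciferin-H EGE (10uM, at KM) by 5nM enzyme in 50mM KPO4, 60 min at 37C following 10 min compound preincubation. Stopped with luciferin detection buffer; luminescence read after 20 min.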

[13] = qHTS Assay for Identification of Small Molecule Agonists for Thrombopoietin (TPO) Signaling Pathway (AID 917); note: % is set by controls: 0 for no effect and ±100 for the full control effect
How it was run: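 Activators of TPO signaling were sought in murine Ba/F3 cells transfected with the human receptor, using a luciferase gene driven by the Glycoprotein IIb promoter; 24-hr compound exposure at 37 C alongside 26 pM TPO, in IL-3-free medium.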

[14] = molecular target: Muscarinic acetylcholine receptor M1 (Rattus norvegicus) (UniProt P08482); experiment: qHTS Assay for Antagonists of Acetylcholine Muscarinic M1 Receptor: Measurement of IP-One Response (AID 944); note: potency is the fitted concentration of half-maximal effect; nearly all actives have a fitted effect of over 75% in size
How it was run: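 CHO cells stably expressing rat M1, pretreated 10 min with compound, then stimulated 30 min with carbachol at EC80 (200 nM) in LiCl-containing buffer pH 7.4; IP1 accumulation read by HTRF competition (665/620 nm).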

[15] = molecular target: Pyruvate kinase (Leishmania mexicana) (UniProt Q27686); experiment: qHTS Validation Assay for Inhibitors of Leishmania Mexicana Pyruvate Kinase (AID 945);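 note: 0% = DMSO only neutral control wells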
How it was run: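 Compounds are tested as eight-point concentration series. Reactions contain 0.2 nM LmPYK E451W, 0.5 mM PEP, 0.1 mM ADP, 7 mM MgCl2 and 50 mM KCl at pH 7.2, run 1 h at room temperature, then read by PKLight luminescence.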

[16] = molecular target: Alpha-galactosidase (Coffea arabica) (UniProt Q42656); experiment: Counterscreen for Glucocerebrosidase Inhibitors: qHTS Assay for Coffee Bean alpha-Galactosidase at pH 4.5 (AID 957);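 note: plate controls were enzyme alone for no effect and no enzyme for full effect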
How it was run: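 Coffee bean enzyme (2 nM) with 80 uM 4-methylumbelliferyl alpha-D-galactopyranoside in 50 mM citric acid, 0.005% Tween-20, pH 4.5, 20 min at room temperature; compounds 0.7 nM–77 uM. Stopped at pH 10, fluorescence 365/440 nm; AC50 from Hill fits.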

[17] = molecular target: Alpha-galactosidase A (Homo sapiens) (UniProt P06280); experiment: Counterscreen for Glucocerebrosidase Inhibitors: qHTS Assay for Human alpha-Galactosidase at pH 4.5 (AID 992); note: 0% is about no effect
How it was run: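 Enzyme at 2 nM final was combined with compound (0.7 nM to 77 uM) and 80 uM 4-methylumbelliferyl alpha-D-galactopyranoside in 50 mM citric acid, 0.005% Tween-20, pH 4.5. After 20 min at room temperature, fluorescence was read (Ex 365/Em 440 nm); AC50 came from Hill fits.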

[18] = molecular target: Alpha-galactosidase (Coffea arabica) (UniProt Q42656); experiment: Counterscreen for Glucocerebrosidase Inhibitors: qHTS Assay for Coffee Bean alpha-Galactosidase at pH 5.9 (AID 998);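 note: plate controls were uninhibited enzyme for no effect and no-enzyme basal signal for full effect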
How it was run: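 Green coffee bean enzyme (2 nM final) was incubated with compounds (0.7 nM–77 uM) and 4-methylumbelliferyl alpha-D-galactopyranoside (80 uM) in citrate buffer pH 5.9, 20 min at room temperature. High-pH stop; fluorescence 365/440 nm; AC50 from Hill fits.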

[19] = qHTS Assay for Lipid Storage Modulators (AID 1519; calls by dose curve); settings: Drosophila S3 cells, BODIPY lipid droplet/cell ratio, laser cytometry, cells loaded with oleic acid; for activity change, negative = inhibition: at 57.5 µM (top of the series)
How it was run: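 Cells seeded at 5,000 per well were treated with compounds over a concentration series and loaded with oleic acid (400 uM, as added). Lipid droplet fluorescence (488 nm excitation, 500-530 nm channel) was read by laser-scanning cytometry and normalized to 20 uM Triacsin C.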

[20] = molecular target: DNA dC->dU-editing enzyme APOBEC-3G (Homo sapiens) (UniProt Q9HC16); experiment: qHTS for inhibitors of Vif-A3G interactions: Validation (AID 588379); note: 0% is about no effect
How it was run: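 HeLa cells stably expressing Vif and A3G-eYFP, 700 cells/well, incubated overnight at 37 deg C, then exposed to compound overnight at 37 deg C. Inhibition of Vif-mediated degradation read as increased yellow fluorescence (Ex 488/Em 500-530) by laser-scanning cytometry.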

[21] = measured here: cell count channel max response
[22] = measured here: lipid channel max response

3',5'-cyclic-AMP phosphodiesterase 4B (Homo sapiens), sequence (Q07343 whole entry, looked up): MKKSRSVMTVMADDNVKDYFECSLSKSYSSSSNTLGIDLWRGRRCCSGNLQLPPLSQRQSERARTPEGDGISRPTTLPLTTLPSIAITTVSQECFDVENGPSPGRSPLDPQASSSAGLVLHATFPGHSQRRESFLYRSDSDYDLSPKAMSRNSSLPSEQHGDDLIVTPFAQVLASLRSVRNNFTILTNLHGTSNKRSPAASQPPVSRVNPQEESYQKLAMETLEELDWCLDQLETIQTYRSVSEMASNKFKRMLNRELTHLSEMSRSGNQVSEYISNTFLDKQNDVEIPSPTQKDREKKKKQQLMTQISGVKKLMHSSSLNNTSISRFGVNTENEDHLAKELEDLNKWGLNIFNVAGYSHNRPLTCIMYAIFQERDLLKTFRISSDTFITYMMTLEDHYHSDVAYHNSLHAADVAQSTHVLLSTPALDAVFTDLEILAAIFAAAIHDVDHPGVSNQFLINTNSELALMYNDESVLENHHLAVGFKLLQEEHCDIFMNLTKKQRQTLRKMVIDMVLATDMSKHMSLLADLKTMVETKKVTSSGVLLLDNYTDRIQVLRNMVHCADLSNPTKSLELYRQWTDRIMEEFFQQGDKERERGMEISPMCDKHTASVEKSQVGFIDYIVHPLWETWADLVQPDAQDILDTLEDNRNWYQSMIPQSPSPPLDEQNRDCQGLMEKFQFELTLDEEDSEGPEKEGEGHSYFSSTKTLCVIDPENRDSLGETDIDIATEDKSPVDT
Cytochrome P450 1A2 (Homo sapiens), sequence (P05177 whole entry, looked up): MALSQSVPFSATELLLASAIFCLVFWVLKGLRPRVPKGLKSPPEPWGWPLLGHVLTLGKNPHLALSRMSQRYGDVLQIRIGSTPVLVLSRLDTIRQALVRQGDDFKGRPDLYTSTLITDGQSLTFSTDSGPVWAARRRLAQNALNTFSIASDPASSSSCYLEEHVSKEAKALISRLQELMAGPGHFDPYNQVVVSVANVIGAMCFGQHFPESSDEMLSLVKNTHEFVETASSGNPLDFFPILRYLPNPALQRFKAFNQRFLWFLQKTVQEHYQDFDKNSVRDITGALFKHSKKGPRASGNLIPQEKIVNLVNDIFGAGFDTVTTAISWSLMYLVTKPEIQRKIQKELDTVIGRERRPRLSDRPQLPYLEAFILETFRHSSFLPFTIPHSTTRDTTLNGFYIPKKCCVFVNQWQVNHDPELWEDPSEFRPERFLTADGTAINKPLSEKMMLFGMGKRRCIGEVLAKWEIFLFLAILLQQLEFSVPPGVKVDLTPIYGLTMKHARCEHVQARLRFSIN
Glucocorticoid receptor (Homo sapiens), sequence (P04150 whole entry, looked up, the tested form may be a part): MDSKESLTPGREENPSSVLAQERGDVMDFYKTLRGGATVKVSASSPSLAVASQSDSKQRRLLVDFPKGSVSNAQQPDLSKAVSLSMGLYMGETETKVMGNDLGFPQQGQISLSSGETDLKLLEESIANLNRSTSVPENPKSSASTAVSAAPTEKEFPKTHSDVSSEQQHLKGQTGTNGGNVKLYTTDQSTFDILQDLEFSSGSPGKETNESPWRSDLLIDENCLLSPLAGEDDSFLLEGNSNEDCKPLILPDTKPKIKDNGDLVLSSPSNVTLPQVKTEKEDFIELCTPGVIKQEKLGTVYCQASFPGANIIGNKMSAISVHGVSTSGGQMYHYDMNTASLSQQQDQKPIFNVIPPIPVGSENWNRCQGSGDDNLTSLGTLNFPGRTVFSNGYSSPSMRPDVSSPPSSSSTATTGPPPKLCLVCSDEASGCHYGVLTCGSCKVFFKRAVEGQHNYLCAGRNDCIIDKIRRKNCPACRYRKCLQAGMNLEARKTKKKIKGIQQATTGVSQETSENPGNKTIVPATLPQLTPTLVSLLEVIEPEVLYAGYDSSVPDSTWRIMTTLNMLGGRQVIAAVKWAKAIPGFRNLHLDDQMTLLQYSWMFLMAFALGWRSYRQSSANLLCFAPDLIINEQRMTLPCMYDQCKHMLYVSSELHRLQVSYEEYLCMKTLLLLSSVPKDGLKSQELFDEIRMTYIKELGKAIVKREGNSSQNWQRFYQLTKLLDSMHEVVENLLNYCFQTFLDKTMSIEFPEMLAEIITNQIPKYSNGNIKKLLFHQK
DNA dC->dU-editing enzyme APOBEC-3G (Homo sapiens), sequence (Q9HC16 whole entry, looked up): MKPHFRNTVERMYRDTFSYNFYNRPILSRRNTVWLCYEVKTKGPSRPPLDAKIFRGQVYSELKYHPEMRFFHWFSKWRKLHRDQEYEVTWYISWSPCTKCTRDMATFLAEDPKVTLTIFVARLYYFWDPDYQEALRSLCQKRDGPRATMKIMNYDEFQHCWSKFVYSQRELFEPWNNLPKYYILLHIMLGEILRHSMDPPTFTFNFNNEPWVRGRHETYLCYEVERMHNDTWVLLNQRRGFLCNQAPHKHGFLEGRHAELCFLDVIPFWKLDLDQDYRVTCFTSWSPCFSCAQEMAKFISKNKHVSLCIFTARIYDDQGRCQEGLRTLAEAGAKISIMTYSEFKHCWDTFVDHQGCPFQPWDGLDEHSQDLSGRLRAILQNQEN
Alpha-galactosidase (Coffea arabica), sequence (Q42656 whole entry, looked up): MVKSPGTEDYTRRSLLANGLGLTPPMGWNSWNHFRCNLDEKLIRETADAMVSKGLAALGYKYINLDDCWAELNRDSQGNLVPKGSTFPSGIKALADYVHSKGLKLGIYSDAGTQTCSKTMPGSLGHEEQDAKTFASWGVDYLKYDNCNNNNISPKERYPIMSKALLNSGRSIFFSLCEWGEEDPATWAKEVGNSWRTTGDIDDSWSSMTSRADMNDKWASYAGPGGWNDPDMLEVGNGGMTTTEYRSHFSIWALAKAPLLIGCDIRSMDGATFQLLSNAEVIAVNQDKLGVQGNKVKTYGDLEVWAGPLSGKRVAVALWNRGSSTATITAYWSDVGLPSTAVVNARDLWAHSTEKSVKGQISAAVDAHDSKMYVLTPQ
Alpha-galactosidase A (Homo sapiens), sequence (P06280 whole entry, looked up): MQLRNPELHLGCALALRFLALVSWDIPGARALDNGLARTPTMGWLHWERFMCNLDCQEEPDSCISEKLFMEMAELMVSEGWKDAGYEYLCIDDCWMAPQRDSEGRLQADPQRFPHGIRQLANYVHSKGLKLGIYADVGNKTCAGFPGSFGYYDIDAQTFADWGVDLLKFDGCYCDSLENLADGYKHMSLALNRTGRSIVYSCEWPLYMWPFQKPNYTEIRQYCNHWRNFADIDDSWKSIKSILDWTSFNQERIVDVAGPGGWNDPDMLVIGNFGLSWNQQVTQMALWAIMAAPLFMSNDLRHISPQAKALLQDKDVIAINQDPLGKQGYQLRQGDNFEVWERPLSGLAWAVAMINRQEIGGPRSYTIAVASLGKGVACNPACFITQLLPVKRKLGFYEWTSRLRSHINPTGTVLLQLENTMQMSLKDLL
Guanine nucleotide-binding protein G(i) subunit alpha-1 (Homo sapiens), sequence (P63096 whole entry, looked up): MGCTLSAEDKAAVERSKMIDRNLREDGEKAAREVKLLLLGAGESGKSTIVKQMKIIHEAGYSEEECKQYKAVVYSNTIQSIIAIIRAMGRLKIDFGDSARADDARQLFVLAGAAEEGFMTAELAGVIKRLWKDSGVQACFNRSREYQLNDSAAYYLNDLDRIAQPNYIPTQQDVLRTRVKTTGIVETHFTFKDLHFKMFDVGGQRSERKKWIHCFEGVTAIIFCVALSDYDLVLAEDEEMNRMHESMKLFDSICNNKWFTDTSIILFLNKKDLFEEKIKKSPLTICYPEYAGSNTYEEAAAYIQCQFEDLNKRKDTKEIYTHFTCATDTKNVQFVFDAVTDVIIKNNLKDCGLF
Cytochrome P450 2C9 (Homo sapiens), sequence (P11712 whole entry, looked up): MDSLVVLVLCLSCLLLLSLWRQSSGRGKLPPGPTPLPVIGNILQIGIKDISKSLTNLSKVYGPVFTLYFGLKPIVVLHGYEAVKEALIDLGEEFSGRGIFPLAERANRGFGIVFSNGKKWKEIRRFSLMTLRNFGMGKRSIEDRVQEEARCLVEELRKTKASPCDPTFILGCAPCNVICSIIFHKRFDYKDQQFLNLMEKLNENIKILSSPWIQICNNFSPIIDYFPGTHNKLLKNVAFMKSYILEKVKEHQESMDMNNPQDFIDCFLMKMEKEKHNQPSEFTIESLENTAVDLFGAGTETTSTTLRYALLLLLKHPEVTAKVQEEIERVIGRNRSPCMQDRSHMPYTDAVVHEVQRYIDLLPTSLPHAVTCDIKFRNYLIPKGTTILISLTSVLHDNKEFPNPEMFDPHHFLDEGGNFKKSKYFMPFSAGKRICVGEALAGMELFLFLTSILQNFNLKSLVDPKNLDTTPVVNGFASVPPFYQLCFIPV
Cytochrome P450 2C19 (Homo sapiens), sequence (P33261 whole entry, looked up): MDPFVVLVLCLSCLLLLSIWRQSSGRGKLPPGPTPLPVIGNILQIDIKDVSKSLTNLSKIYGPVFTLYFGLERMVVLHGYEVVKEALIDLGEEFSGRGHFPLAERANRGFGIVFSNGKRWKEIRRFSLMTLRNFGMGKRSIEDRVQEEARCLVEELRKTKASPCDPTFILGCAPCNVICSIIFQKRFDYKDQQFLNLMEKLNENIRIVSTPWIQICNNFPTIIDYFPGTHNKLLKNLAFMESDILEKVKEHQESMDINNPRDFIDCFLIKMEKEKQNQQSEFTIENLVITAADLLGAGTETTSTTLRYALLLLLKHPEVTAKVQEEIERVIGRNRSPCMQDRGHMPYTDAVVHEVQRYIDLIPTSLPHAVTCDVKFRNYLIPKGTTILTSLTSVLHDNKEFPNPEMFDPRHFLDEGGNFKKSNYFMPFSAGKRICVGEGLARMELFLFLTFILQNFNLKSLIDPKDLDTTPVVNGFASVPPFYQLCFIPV

C[C@H](NC(=O)[C@@H](N)Cc1ccc(O)cc1)C(=O)N[C@@H](Cc1ccccc1)C(=O)N[C@@H](Cc1ccccc1)C(N)=O (H-YAFF-NH2)
inactive: activity change, negative = inhibition [1] 0.112% [at 6.83 µM] | activity change, negative = inhibition [2] -10.3% [at 3.88 µM]

CC(C)C[C@H](NC(=O)[C@H](Cc1ccccc1)NC(=O)CNC(=O)[C@H](CS)N(C(=O)[C@@H](N)Cc1ccc(O)cc1)C(C)(C)C)C(=O)N([C@H](C(=O)O)[C@H](C)O)C(C)(C)C (HELM PEPTIDE1{Y.[CC(C)(C)N([C@@H](CS)C(=O)[*:2])[*:1]].G.F.L.[C[C@H](O)[C@@H](C(=O)O)N(C(C)(C)C)[*:1]]}$$$$V2.0)
inactive: activity change, negative = inhibition [1] 12.2% [at 6.83 µM] | activity change, negative = inhibition [2] -10.6% [at 3.88 µM]

Nc1ncnc2c1ncn2[C@@H]1O[C@H](COP(=O)(O)CP(=O)(O)O)[C@@H](O)[C@H]1O
inactive: Potency [1] | Potency [2]

C[C@@H](Cc1ccc(OCC(=O)O)cc1)NC[C@H](O)c1cccc(Cl)c1
8.85%: max response [19, 22]
active: Potency [10] 6.31 µM | Potency [12] 5.01 µM | Potency [14] 14.1 µM
11.5%: max response [19, 21]
inactive: Potency [3] | activity change, negative = inhibition [4] -11.2% | Potency [5] > 46 µM | Potency [6] > 46 µM | outcome [7] | Potency [8] | outcome [9] | Potency [11] | outcome [13] | outcome [15] | outcome [16] | outcome [17] | outcome [18] | activity change, negative = inhibition [19] -1.87% | Potency [20] | Potency [1] | Potency [2]

CC(=O)N1CC[N+](C)(C)CC1
-4.3%: max response [19, 21]
-0.222%: max response [19, 22]
inactive: Potency [3] | Potency [5] > 46 µM | Potency [6] > 46 µM | outcome [7] | Potency [8] | activity change, negative = inhibition [19] 2.08% | Potency [20] | Potency [1] | Potency [2]

CCCN(CCC)[C@@H]1CCc2c(OC)cccc2[C@@H]1C
12.1%: max response [19, 22]
inactive: Potency [6] > 46 µM | outcome [7] | activity change, negative = inhibition [19] -0.226% | Potency [20] | Potency [1] | Potency [2]
active: Potency [3] 31.6 µM
8.03%: max response [19, 21]
